# The entries come from a sample that favours hits as a whole.
# AMA1 RON2 block: AMA1-RON2 (P. falciparum) interaction inhibition; Potency, µM (highest dose often 58.2 µM), usual class: inhibitors; AID 720542; AlphaScreen AMA1-biotinylated RON2 peptide binding; hit rate 0.2% among 360,000; active means well fitted inhibition curve with a large enough effect; inconclusive means small, poorly fitted or top-dose-only effect; inactive means no such curve, though single readings can be large or run the other way; further: nearly all actives have a fitted effect of over 45% in size
#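 AMA1 (3D7) with his tag at 25 nM final met compounds first, then biotinylated RON2 peptide at 25 nM; detection used donor plus acceptor beads, 10 µg/mL apiece, read by AlphaScreen after 30 min at room temperature.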
# Lassa entry inh: blocks Lassa virus binding to or entry into cells. Lassa virus pseudotype entry inhibition, cell reporter. Potency, µM (highest dose often 37.9 µM), usual class: inhibitors. hit rate 1.2% among 300,000. AID 540256; calls by dose curve; tested in HEK293 cells; further: nearly all actives have a fitted effect of over 50% in size
# MARV entry inh: inhibitors of Marburg virus binding or cell entry. Marburg virus pseudotyped entry inhibition, cell reporter. Potency, µM (doses to about 37.8 µM), hits mostly inhibitors. hit rate 1.8% among 300,000; calls by dose curve; tested in HEK293 cells
# Shiga inhibitor: blocks Shiga toxin action in Vero cells. Vero cells, Shiga toxin protein synthesis inhibition reporter. inhibition, % at 38.7 µM. hit rate 9.2% among 290,000. AID 2315; in the data active means inhibition mostly above about 28%, no sharp cut-off; inactive means mostly below about 43%
# CHX counter: affects cycloheximide protein synthesis inhibition readout, counter-screen. max response, %. hit rate 12% among 300,000. cell reporter, cycloheximide protein synthesis inhibition counterscreen. AID 2314; in the data active means max response mostly above about 13%, no sharp cut-off; inactive means mostly below about 14%; further: read at 38.3 µM for the half of the compounds with a filed dose
# Numbers stand for hits; . = inactive; ? = inconclusive; / = not tested or not shown; + = active, no number; [ ] = dose if it differs, or a comment.
SMILES,AMA1 RON2 block,Lassa entry inh,MARV entry inh,Shiga inhibitor,CHX counter
O=S(=O)(Nc1ccc2nc(-c3ccc(Br)o3)[nH]c2c1)c1ccccc1,/,/,/,.,40
CCOC(=O)N1CCN(S(=O)(=O)c2ccc(C(=O)N(CCCN(C)C)c3nc4ccc(Cl)cc4s3)cc2)CC1,.,/,/,.,.
CCNc1nc(NC(C)C)nc(N(C#N)[C@@H](C)C(=O)N(C)C)n1,/,/,.,/,/
COc1ccc([C@H]2CC(=O)C=C(c3ccc(C(=O)O)cc3)C2)cc1OC,.,/,/,/,/
COc1cc(OC)cc(-c2nc3ccccc3c(=O)n2OC(=O)c2ccc(C)c(C)c2)c1,.,?,11µM,.,.
CC1(C(=O)Nc2ccc3c(c2)OCCO3)CSCC(=O)N1CCc1ccccc1F (stereo not given),.,/,/,/,/
O=C(/C=C/c1ccccc1Cl)NCCCn1ccnc1,.,?,.,.,.
Cc1ccc(CCC(=O)Nc2ccc(N(C)C)cc2)o1,.,/,/,54,31
CN(C)c1ccc(/C=N/NC(=O)CCC(=O)NCc2ccccc2)cc1,.,.,.,.,.
CCNC(=O)C1CCCN(C(=O)c2cc(C)oc2C)CC1 (stereo not given),.,/,/,/,/
Cn1c(-c2ccc(Cl)nc2)nc2ccccc21,.,?,.,58,15
CN(C(=O)C1CCCO1)c1nnc(-c2ccncc2)s1 (stereo not given),.,.,.,.,.
O=c1c2ccccc2[nH]c(=S)n1Cc1ccccc1,.,.,.,/,.
COc1cc(/C=N/NC(=O)c2ccoc2C)cc(OC)c1O,.,?,.,83,47
COc1ccc(-c2noc(-c3ccccc3-c3ccccc3)n2)cc1,.,.,.,.,.
COc1cc(/C=N/OCC(=O)NC2CCCCC2C)ccc1OCc1ccc(Cl)cc1 (stereo not given),.,?,?,150,56
CSc1ncc(C(=O)Nc2cc(C)ccc2C)c(C)n1,.,/,/,.,.
CCOC(=O)NCc1ccc2[nH]c(C)cc2c1,.,/,/,24,18
C/C(=N\NC(=O)c1ccn(C)n1)c1ccc(NC(=O)C2CCC2)cc1,.,/,/,55.7,27.3
COC(=O)C(C)(C)ONC(=O)Nc1ccc(C)cc1,.,.,?,42.6,21.3
CCc1ccccc1NC(=O)Nc1nnc(N(C)Cc2ccccc2)s1,/,.,.,/,/
C(=N\Nc1nc2ccccc2[nH]1)/c1ccc2ncccc2c1,.,?,?,58,58
O=C(CCC(=O)N1CCSc2ccccc21)NCc1ccccc1Cl,/,/,.,/,/
O=c1c2ccccc2oc2ncccc12,.,.,?,.,55
O=C(c1ccco1)c1cn(CC(=O)N2CCCc3ccccc32)c2ccccc12,.,.,?,.,24
SMILES,AMA1 RON2 block,Lassa entry inh,MARV entry inh,Shiga inhibitor,CHX counter
S=C(Nc1ccc2c(c1)OCO2)Nc1ccc2c(c1)OCO2,.[2.32 µM],.,.,66.3,54.5
CCn1cc(C(=O)NCCCO)c(=O)c2cc(F)c(N3CCN(C)CC3)cc21,.,/,/,.,.
CC(=O)NC(c1ccccc1)c1nc(-c2ccc(C)c(C)c2)cs1 (stereo not given),.,/,/,/,/
C=C1C(=O)OC2C=C(CO)C3OC3C3OC3(C)CC(OC(=O)/C(=C/C)COC(C)=O)C12 (stereo not given),.,?,2.5µM,/,/
CN(C)CCCNc1ncnc2oc(-c3ccccc3)c(-c3ccccc3)c12,.,?,8.91µM,.,.
CCCCOc1ccc(OCCNS(=O)(=O)N(C)C)cc1,.,.,.,.,20
Cc1ccsc1CCNC(=O)C1CCC(=O)N(CCc2cccc(F)c2)C1 (stereo not given),.,/,/,119.9,45.9
CCN(CC)CCCNc1oc(/C=C/c2ccccc2)nc1C#N,.,/,/,.,22
CCC(Sc1nc(-c2ccccc2)[nH]c1S(=O)(=O)c1ccc(C)cc1)C(=O)O (stereo not given),/,.,.,/,/
O=c1cc(-c2ccccc2)oc2cc(O)ccc12,.,/,/,77,51
N#Cc1c(Cl)nc(N/N=C/c2ccccc2)c(Cl)c1Cl,.,.,?,.,.
COC(=O)c1ccc(NC(=O)c2ccc3nccnc3c2)cc1,.,.,.,.,.
COc1ccc(Cn2cc(CN3CC(N4CCN(CCN(C)C)CC4)CS3(=O)=O)nn2)cc1 (stereo not given),.,/,/,/,/
Cc1cc(C(=O)CSc2nc(N)cc(N)n2)c(C)n1-c1cccc(C(F)(F)F)c1,.,.,.,.,.
COC1=C(Nc2ccc(OC)cc2)C(=O)c2ccccc2C1=O,13µM,?,.,133,52
O=C(NC(=S)Nc1ccc2oc(=O)ccc2c1)c1ccco1,.,.,.,53.4,19.1
Cc1nnc(N2CCC(C(=O)NCCC(C)C)CC2)c2nn(-c3ccc(Cl)cc3)c(C)c12,/,.,/,/,/
Cc1nc2ccccc2c2oc(C(=O)NCCN3CCCCC3C)cc12 (stereo not given),.,.,20.6µM,.,.
COc1ccc2c(c1)CCC/C2=N\NC(=O)c1ccoc1C,.,?,?,+,85.7
Cc1cc(C)c2c(N)c(C(=O)N3CCN(c4ncccn4)CC3)sc2n1,.,.,?,.,31
COc1cccc2c1C1COC3C4CC(C(=O)O)C(C(C2)N13)N4C (stereo not given),.,?,?,/,/
